Assay results: PubChem BioAssay AID488969 (Vanderbilt High Throughput Screening Facility, 2010)
In all, about 110,000 compounds were measured (“z-score”: median about -0.1, highest 2% from about 2 on). The entries come from a sample that favours the highest values as a whole. Calls of active or inactive are those of the source.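 The calls were made as follows: active = z-score in the third read window above 3 or below -3; inactive = the rest.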

molecular target: Metabotropic glutamate receptor 8 (Rattus norvegicus) (UniProt P70579); assay: rat mGluR8 modulators via GIRK flux, primary screen, cell-based, thallium flux, HTS (AID 488969); details: HEK293 rat mGluR8, GIRK (G protein-gated inwardly rectifying potassium channel) thallium flux, FluoZin2; at 10 µM; stronger effect = higher value; submaximal glutamate (EC20) added with thallium
Sequence (P70579 whole entry, looked up): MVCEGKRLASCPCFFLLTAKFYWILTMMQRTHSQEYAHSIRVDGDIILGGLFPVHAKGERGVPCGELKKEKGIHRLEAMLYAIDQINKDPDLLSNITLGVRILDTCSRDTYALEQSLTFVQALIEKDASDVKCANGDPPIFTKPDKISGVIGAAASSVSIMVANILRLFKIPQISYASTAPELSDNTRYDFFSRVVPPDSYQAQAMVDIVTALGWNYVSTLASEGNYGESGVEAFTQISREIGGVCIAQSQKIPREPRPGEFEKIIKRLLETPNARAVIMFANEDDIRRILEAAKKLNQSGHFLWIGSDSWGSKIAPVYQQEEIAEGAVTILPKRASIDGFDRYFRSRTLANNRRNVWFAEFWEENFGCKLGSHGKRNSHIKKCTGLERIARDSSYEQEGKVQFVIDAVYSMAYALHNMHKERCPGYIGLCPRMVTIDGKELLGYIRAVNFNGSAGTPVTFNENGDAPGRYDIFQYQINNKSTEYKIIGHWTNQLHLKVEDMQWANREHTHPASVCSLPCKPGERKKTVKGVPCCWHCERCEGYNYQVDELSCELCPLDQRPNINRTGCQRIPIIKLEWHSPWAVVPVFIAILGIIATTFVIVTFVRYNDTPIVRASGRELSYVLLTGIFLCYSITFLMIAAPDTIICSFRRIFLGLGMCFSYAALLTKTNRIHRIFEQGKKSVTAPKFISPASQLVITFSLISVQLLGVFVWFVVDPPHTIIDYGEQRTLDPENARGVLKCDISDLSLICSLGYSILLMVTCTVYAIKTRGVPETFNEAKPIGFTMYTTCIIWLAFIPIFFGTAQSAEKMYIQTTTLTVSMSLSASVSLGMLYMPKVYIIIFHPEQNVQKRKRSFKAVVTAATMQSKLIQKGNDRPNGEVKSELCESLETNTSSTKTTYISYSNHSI

**Q.** `CN1CCC(=NNC(=O)C(=O)NC2CCCC2)CC1` was tested. Which z-score did it give?
**A.** -0.0552

**Q.** How did the z-score turn out when `CC(=O)C1CCN(Cc2ccccc2)CC1` was run?
**A.** -0.262

**Q.** Which z-score does the source give for `CCCn1nnc(NC(=O)COc2cc(C)ccc2C(C)C)n1` here?
**A.** 2.14

**Q.** `CCOc1ccc(NC(=S)Nc2ccc(C)c([N+](=O)[O-])c2)cc1` was tested. Which z-score did it give?
**A.** 0.652

**Q.** `O=C1/C(=C\Nc2ccc(Cl)cc2)CCN1c1ncccn1` was tested. Which z-score did it give?
**A.** 0.111

**Q.** How did the z-score turn out when `CCN(CC)C(=O)CSc1nnc(CCNC(=O)OC(C)(C)C)o1` was run?
**A.** 0.491

**Q.** `CCc1nc2cc([N+](=O)[O-])c([N+](=O)[O-])cc2[nH]1` was tested. Which z-score did it give?
**A.** -0.0776

**Q.** For `CC(=O)Nc1cc2c(cc1NC(=O)Cn1nc(-c3ccc4c(c3)OCCO4)ccc1=O)OCCO2`, which z-score is on record?
**A.** -0.275

**Q.** `Cc1cccc(N=C2NC(=O)/C(=C/C=C/c3ccco3)S2)c1` was tested. Which z-score did it give?
**A.** 0.7

**Q.** `COc1ccc2c(c1)c1nc3ccccc3nc1n2Cc1ccc(OC(C)C)c(OC)c1` was tested. Which z-score did it give?
**A.** -0.644

**Q.** `Cc1cc(C)nc(/N=C(\N)Nc2ccc([N+](=O)[O-])cc2)n1` was tested. Which z-score did it give?
**A.** -0.477

**Q.** With `CCc1c(-c2n[nH]c(=S)n2Cc2ccccc2)csc1C` as the compound, how does the z-score read?
**A.** 2.88

**Q.** How did the z-score turn out when `Cc1cc(Cl)ccc1OCC(=O)NC(=S)Nc1ccccc1N1CCOCC1` was run?
**A.** 0.195

**Q.** Which z-score does the source give for `Cc1csc(NC(=O)CSc2ncc(-c3ccccc3)[nH]2)n1` here?
**A.** 0.148

**Q.** Which z-score does the source give for `COCCCNC(=O)/C(=C\c1cccn1C)NC(=O)c1cccs1` here?
**A.** 0.0671

**Q.** Which z-score does the source give for `CCOC(=O)c1cc2n(c1N)-c1ccccc1C2=O` here?
**A.** 5.13 (active)

**Q.** `COc1ccc(C(C)=O)cc1COC(=O)Cc1n[nH]c(=O)c2ccccc12` was tested. Which z-score did it give?
**A.** -0.504

**Q.** For `Cc1cccc(NC(=O)c2sc(Cl)nc2C)c1C`, which z-score is on record?
**A.** 0.181

**Q.** With `CC1CCN(c2ccccc2NC(=O)c2ccc(F)cc2)CC1` as the compound, how does the z-score read?
**A.** -0.52

**Q.** How did the z-score turn out when `COc1ccc(CNC(=O)C(NC(C)=O)C(=O)Nc2ccc(OC)cc2)cc1` (centres undefined) was run?
**A.** -0.149

**Q.** How did the z-score turn out when `COc1cc(CN2CCN(c3cccc(Cl)c3)CC2)cc(OC)c1OC` was run?
**A.** -0.348

**Q.** `CCOC(=O)c1cnc(SCC(=O)Nc2nc(C)c(C)s2)nc1N` was tested. Which z-score did it give?
**A.** 3.65 (active)

**Q.** `CCC(=O)Nc1c(-c2ccc(OC)cc2)c(=O)c2ccccc2n1C` was tested. Which z-score did it give?
**A.** 2.76

**Q.** With `CCCCN(C)S(=O)(=O)c1ccc(C(=O)Nc2nnc(-c3cccs3)o2)cc1` as the compound, how does the z-score read?
**A.** 7.18 (active)

**Q.** For `CC12CCC(C(=O)N3CCCc4ccccc43)(CC1=O)C2(C)C` (centres undefined), which z-score is on record?
**A.** 3.5 (active)

**Q.** How did the z-score turn out when `CC(=O)C(Sc1ccc2nnc(-c3ccc(C)cc3)n2n1)C(C)=O` was run?
**A.** 1.78

**Q.** `COCCCNC(=S)N1CCN(C(=O)c2ccco2)CC1` was tested. Which z-score did it give?
**A.** -0.034

**Q.** How did the z-score turn out when `O=c1c(O)c(-c2ccc3c(c2)OCO3)oc2ccccc12` was run?
**A.** -0.981

**Q.** Which z-score does the source give for `CC1(C)Cc2nc3sc4c(SCC(=O)NC(c5ccccc5)c5ccccc5)ncnc4c3cc2CO1` here?
**A.** 0.0674

**Q.** Which z-score does the source give for `O=C(N/N=C/c1c(Cl)cccc1Cl)c1cccc(F)c1` here?
**A.** 3.05 (active)

**Q.** `COc1nc(-c2ccccc2)ccc1-c1noc(-c2ccccc2F)n1` was tested. Which z-score did it give?
**A.** 0.0977

**Q.** For `Cc1ccc(S(=O)(=O)NC(CC(C)C)C(=O)NCc2ccco2)cc1` (centres undefined), which z-score is on record?
**A.** 0.0163

**Q.** Which z-score does the source give for `CC(=O)c1cccc(NC(=S)NC(=O)c2cccc(C)c2)c1` here?
**A.** 7.49 (active)

**Q.** With `Cc1cccc(C(=O)NC(=S)NNC(=O)Cc2ccccc2)c1` as the compound, how does the z-score read?
**A.** 1.8

**Q.** How did the z-score turn out when `Cc1[nH]n(-c2ccccc2)c(=O)c1/C=N\NC(=O)C1COc2ccccc2O1` (centres undefined) was run?
**A.** -0.0839

**Q.** How did the z-score turn out when `CCC(C)(C)NC(=O)C(c1ccc(F)cc1)N(Cc1ccco1)C(=O)c1snc(C(N)=O)c1N` (centres undefined) was run?
**A.** -0.00804

**Q.** `Cc1nnc2sc(SCc3ccccc3)nn2c1=O` was tested. Which z-score did it give?
**A.** -0.0579

**Q.** `CC(=O)Nc1ccc(Oc2cc(C#N)c(C#N)cc2N2CCOCC2)cc1` was tested. Which z-score did it give?
**A.** 0.123

**Q.** For `COc1ccccc1NC(=O)c1sc2nc(-c3ccco3)ccc2c1N`, which z-score is on record?
**A.** 0.132

**Q.** For `CC(C)c1nnc(NC(=O)CCC(=O)NCc2ccc3c(c2)OCO3)s1`, which z-score is on record?
**A.** 0.746

**Q.** How did the z-score turn out when `Nn1c(SCC(=O)N2CCN(S(=O)(=O)c3ccc(Cl)cc3)CC2)nnc1-c1cccs1` was run?
**A.** -0.22

**Q.** `COc1ccc(OCC(O)Cn2c(Nc3ccccc3)nc3c2c(=O)n(C)c(=O)n3C)cc1` (centres undefined) was tested. Which z-score did it give?
**A.** -0.45

**Q.** `COc1ccc(/C(N)=N/OC(=O)Oc2ccccc2)cc1OC` was tested. Which z-score did it give?
**A.** -0.183

**Q.** With `Cc1ccc2oc(-c3cccc(NC(=O)Cc4cccs4)c3)nc2c1` as the compound, how does the z-score read?
**A.** 0.0421

**Q.** For `COc1ccc(NC(=S)NNC(=O)c2ccccc2OC(F)F)cc1`, which z-score is on record?
**A.** 0.204

**Q.** For `O=C(NC(=S)Nc1ccc(N2CCCCC2)cc1)c1ccco1`, which z-score is on record?
**A.** -1.53

**Q.** `Fc1ccc(C(c2nnnn2Cc2ccco2)N2CCN(C3CCCCC3)CC2)cc1` (centres undefined) was tested. Which z-score did it give?
**A.** 2.31

**Q.** With `CCOC(=O)CSc1nc(-c2ccc3c(c2)OCO3)ccc1C#N` as the compound, how does the z-score read?
**A.** -0.00752

**Q.** For `O=C(CC1C(=O)N(c2ccccc2)C(=S)N1c1ccccc1)c1ccccc1` (centres undefined), which z-score is on record?
**A.** 0.466

**Q.** With `C/C=C/c1ccc(OCCCNC2CCCC2)c(OC)c1` as the compound, how does the z-score read?
**A.** 1.24

**Q.** For `CCc1nnc(NS(=O)(=O)c2ccc(NC(=S)NC(=O)c3ccccc3)cc2)s1`, which z-score is on record?
**A.** 5.21 (active)

**Q.** For `COc1ccccc1NS(=O)(=O)c1ccc2oc(SC3CCOC3=O)nc2c1` (centres undefined), which z-score is on record?
**A.** -1.2

**Q.** `O=C(Cc1cccs1)Nc1ccc(Cl)cc1` was tested. Which z-score did it give?
**A.** 0.318

**Q.** `COc1cc(CNc2ccc(CNc3ncn[nH]3)cc2)ccc1OCc1ccccc1` was tested. Which z-score did it give?
**A.** -0.026

**Q.** For `CC(C)COP(=O)(OCC(C)C)C(Nc1ccccc1)c1ccc2c(c1)OCO2` (centres undefined), which z-score is on record?
**A.** -0.389

**Q.** Which z-score does the source give for `CCOC(=O)Cc1csc(NC(=O)c2ccc(Br)s2)n1` here?
**A.** 1.08

**Q.** Which z-score does the source give for `CCC/C(O)=C1\C(=O)CCCC1=NCCCCCC(=O)O` here?
**A.** 0.156

**Q.** With `COCc1cc(=O)[nH]c(Nc2nc(C)c3cc(OC)ccc3n2)n1` as the compound, how does the z-score read?
**A.** -0.401

**Q.** For `CC(=O)Oc1c(C(=O)c2nnc(C)o2)c(=O)n(Cc2ccccc2)c2ccccc12`, which z-score is on record?
**A.** 2.07

**Q.** Which z-score does the source give for `COc1ccc(C2c3ccc4ccccc4c3Oc3ncn(CCN4CCOCC4)c(=N)c32)cc1` (centres undefined) here?
**A.** 4.1 (active)

**Q.** With `Cc1cccc(C(=O)NC(=S)Nc2ccc(S(=O)(=O)N3CCCCC3)cc2)c1` as the compound, how does the z-score read?
**A.** -0.0168

**Q.** Which z-score does the source give for `CN1CCC(=NNC(=O)C(=O)NC2CCCCC2)CC1` here?
**A.** 2.04

**Q.** For `CCOC(=O)C1=C(CSc2nc(-c3ccccc3)ccc2C#N)OC(N)=C(C#N)C1c1cccnc1` (centres undefined), which z-score is on record?
**A.** -0.107

**Q.** With `CC(C)CC(=O)NCCCCc1ccccc1` as the compound, how does the z-score read?
**A.** -0.29

**Q.** Which z-score does the source give for `Cc1ccccc1C(=O)NC(=S)Nc1sc2c(c1C#N)CCC(C)C2` (centres undefined) here?
**A.** 1.82

**Q.** Which z-score does the source give for `CCC(c1nnnn1Cc1ccccc1)N(Cc1ccco1)Cc1cc2cc(OC)ccc2[nH]c1=O` (centres undefined) here?
**A.** -0.0441

**Q.** Which z-score does the source give for `COc1cccc(/C=N/NC(=O)c2nc(-c3ccccc3)cc(-c3ccccc3)n2)c1` here?
**A.** -0.286

**Q.** For `Cc1cc2ccccc2n2c(SCC(=O)N3CCc4ccccc4C3)nnc12`, which z-score is on record?
**A.** 0.115

**Q.** For `O=C(CCNS(=O)(=O)c1ccc2c(c1)CCC(=O)N2)NCc1cccnc1`, which z-score is on record?
**A.** -0.489
